HT1080-NT tox: kills 2HG-producing HT-1080-NT fibrosarcoma cells. HT-1080-NT fibrosarcoma viability, CellTiter-Glo ATP luminescence, 48 h. Potency, µM (titrated, usually from 46.1 µM), without a hit: at the highest dose activity, negative = less viability, hits mostly cytotoxic. 1.6% of 360,000 active;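 also: NT is the 2HG producing partner of a matched IDH1 knockdown line; 0% = DMSO-treated cells and -100% = media-only wells without cells; nearly all actives have a fitted effect of over 55% in size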
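Toxicity toward the 2HG-producing NT line was scored as %Activity, normalised to DMSO and no-cell wells, from CellTiter-Glo luminescence after 48 hours' treatment.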
HT1080 IDH1KD tx: HT-1080 IDH1 knockdown cell toxicity (counter line) | HT-1080 IDH1 knockdown viability, ATP luminescence, 48 h | Potency, µM (top dose mostly 46.1 µM), for inactives: at the highest dose activity, negative = toxicity, usual class: cytotoxic | 2% of 360,000 active;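 also: 0% = DMSO wells and -100% = cell-free medium wells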
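CellTiter-Glo luminescence after 48 h compound exposure at 37 degrees C of IDH1-knockdown HT-1080 cells in 5% FBS RPMI. %Activity scaled between DMSO wells and cell-free media wells, with curves fitted and assigned curve classes.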
DT40 TDP1 no CPT: qHTS for Inhibitors of human tyrosyl-DNA phosphodiesterase 1 (TDP1): qHTS in cells in absence of CPT. DT40 Tdp1-/- hTDP1 cells, no CPT, ATP luminescence, 48 h. Potency, µM (highest dose often 46.2 µM), without a hit: at the top dose activity change, negative = growth inhibition, actives largely listed as inhibitors. 15% of 420,000 active. AID 686978, 2013; also: nearly all actives have a fitted effect of over 55% in size
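Seeded 400 DT40-hTDP1 cells/well (vehicle DMSO, no 20 nM CPT); pinned compounds; ≥48 hr at 37 °C; CellTiter-Glo luminescence as viability measure.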
KB-V1 cytotox: kills drug-selected multidrug resistant KB-V1 cells; KB-V1 MDR cells viability, CellTiter-Glo, 72 h; Potency, µM (top dose mostly 46.1 µM), actives largely listed as cytotoxic; 3.4% of 400,000 active; AID 1347076; also: nearly all actives have a fitted effect of over 60% in size
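Readout: CellTiter-Glo luminescence, 10 min after addition. Cells: KB-V1 MDR subline, 72 h at 37 degrees C with compound. Analysis: corrected, normalized data fitted to concentration-effect curves.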
KB-3-1 tox: kills parental KB-3-1 adenocarcinoma cells; Potency, µM (highest dose often 46.1 µM), actives largely listed as cytotoxic; 1.4% of 400,000 active; KB-3-1 viability, CellTiter-Glo ATP luminescence, 72 h; also: nearly all actives have a fitted effect of over 60% in size
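Luminescent ATP read-out (CellTiter-Glo) measures survival of drug-naive KB-3-1 cells after 72 h compound exposure at 37 °C. Titration series was screened from lowest to highest concentration, with DMSO vehicle plates as background controls.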
TDP1 cell CPT: growth inhibition of DT40 Tdp1-/-;hTDP1 cells with camptothecin (screen for TDP1 inhibitors); 12% of 420,000 active; AID 686979; chicken DT40 Tdp1-/-;hTDP1 cells + 20 nM CPT, ATP luminescence, 48 h; Potency, µM (top dose mostly 46.2 µM), for the others: top-dose activity change, negative = growth inhibition, hits mostly inhibitors; also: nearly all actives have a fitted effect of over 55% in size
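Cell growth measured by CellTiter-Glo luminescence after a minimum 48 h, 37 C compound exposure with 20 nM CPT in Tdp1-knockout DT40 cells stably expressing hTDP1, seeded 400/well; qHTS titration format.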
Starred values were filed as active, the others as inactive; ! = a repeat was not active; [ ] = dose if it differs, or a comment. Compounds with a hit are over-represented: about 19% of the library has one in this group of screens. Calls follow the shape of the dose curve; as a rule, active = well fitted curve in the direction sought with a large enough effect; inconclusive = small, poorly fitted or top-dose-only effect, or another doubt; inactive = no such curve, though single readings can be large; an effect the other way counts as inactive or inconclusive. Unless noted, % is scaled to controls: 0 for no effect and ±100 for the full control effect; potency is read from the fitted curve at half-maximal effect.

What do the screens show for `COc1ccc(C(=O)Nc2cc(OC)ccc2OC)cc1`?
HT1080-NT tox: 0%; HT1080 IDH1KD tx: 0%; DT40 TDP1 no CPT: -12%; KB-V1 cytotox: inactive; KB-3-1 tox: inactive; TDP1 cell CPT: -11%

What do the screens show for `CC1(C(=O)NCC(F)(F)F)CCN1C(=O)C1(c2ccccc2)CC1` (stereo not drawn)?
HT1080-NT tox: inconclusive; HT1080 IDH1KD tx: 1%; DT40 TDP1 no CPT: -17%; KB-V1 cytotox: inactive; KB-3-1 tox: inactive; TDP1 cell CPT: -60%

How did COc1cc2ncnc(NCc3cc(F)ccc3F)c2cc1OC do in these assays?
HT1080-NT tox: -4%; HT1080 IDH1KD tx: 1%; DT40 TDP1 no CPT: inconclusive; KB-V1 cytotox: inactive; KB-3-1 tox: inactive; TDP1 cell CPT: -11%

Results for CC(C)(C)N(Cc1ccccc1)C(=O)CN1C(=O)c2ccccc2S1(=O)=O ?
HT1080-NT tox: 13%; HT1080 IDH1KD tx: 19%; DT40 TDP1 no CPT: 21µM*; KB-V1 cytotox: inactive; KB-3-1 tox: inactive; TDP1 cell CPT: inconclusive

What do the screens show for `Cc1cccc(C(=O)N2CC3(C)CC2CC(C)(C)C3)c1` (stereo not drawn)?
HT1080-NT tox: 9%; HT1080 IDH1KD tx: 9%; DT40 TDP1 no CPT: 23µM*; KB-V1 cytotox: inconclusive; KB-3-1 tox: inactive; TDP1 cell CPT: 21µM*

Results for CCOC(=O)c1cnc2c(C)cccc2c1Nc1ccc(OC(C)C)cc1 ?
DT40 TDP1 no CPT: 23µM*; KB-V1 cytotox: inactive; KB-3-1 tox: inactive; TDP1 cell CPT: inconclusive

How did O=C(NC1CCCC1)C(c1ccncc1)N(CCCN1CCOCC1)C(=O)c1ccc(-c2ccccc2)[nH]1 (stereo not drawn) do in these assays?
HT1080-NT tox: -13%; HT1080 IDH1KD tx: -11%; DT40 TDP1 no CPT: -23%; KB-V1 cytotox: inactive; KB-3-1 tox: inactive; TDP1 cell CPT: -16%

How did COc1cccc(C(O)c2nc(-c3cccc(CO)c3)cs2)c1 (stereo not drawn) do in these assays?
HT1080-NT tox: 9%; HT1080 IDH1KD tx: 0%; DT40 TDP1 no CPT: inconclusive; KB-V1 cytotox: inactive; KB-3-1 tox: inactive; TDP1 cell CPT: inconclusive

How did COc1cc(OC)c(OC)cc1CN1CCCC(C(=O)c2ccccc2SC)C1 (stereo not drawn) do in these assays?
HT1080-NT tox: -24%; HT1080 IDH1KD tx: -13%; DT40 TDP1 no CPT: 21µM*; KB-V1 cytotox: inconclusive; KB-3-1 tox: inactive; TDP1 cell CPT: inconclusive

Results for c1ccc(-c2ccc(C3=Nn4c(nnc4-c4cc(-c5ccccc5)n[nH]4)SC3)cc2)cc1 ?
HT1080-NT tox: inconclusive; HT1080 IDH1KD tx: 18µM*; DT40 TDP1 no CPT: inconclusive; KB-V1 cytotox: 16µM*; KB-3-1 tox: inconclusive; TDP1 cell CPT: inconclusive

What do the screens show for `NS(=O)(=O)c1ccc(NC(=O)C(=O)NCCC(=O)O)cc1`?
HT1080-NT tox: 15%; HT1080 IDH1KD tx: 3%; DT40 TDP1 no CPT: -1%; KB-V1 cytotox: inactive; KB-3-1 tox: inactive; TDP1 cell CPT: 3%

What do the screens show for `CCC(=O)N1CCc2cc(S(=O)(=O)CCC(=O)N3CCN(c4cc(C)ccc4C)CC3)ccc21`?
DT40 TDP1 no CPT: inconclusive; KB-V1 cytotox: inactive; KB-3-1 tox: inactive; TDP1 cell CPT: inconclusive

How did N/C(Cc1ccc(Cl)c(Cl)c1)=N\OC(=O)c1ccc(Br)o1 do in these assays?
HT1080-NT tox: 4%; HT1080 IDH1KD tx: 1%; DT40 TDP1 no CPT: 2%; KB-V1 cytotox: inconclusive; KB-3-1 tox: inactive; TDP1 cell CPT: 5%

Results for O=C(Nc1ccc2c(c1)OCCO2)C1CCCN(S(=O)(=O)Cc2ccccc2)C1 (stereo not drawn) ?
HT1080-NT tox: 5%; HT1080 IDH1KD tx: 7%; DT40 TDP1 no CPT: inconclusive; KB-V1 cytotox: inactive; KB-3-1 tox: inactive; TDP1 cell CPT: inconclusive

What do the screens show for `CC1(C(=O)Nc2ccc3ccccc3c2)CCC(=O)N1CCCn1ccnc1` (stereo not drawn)?
HT1080-NT tox: 12%; HT1080 IDH1KD tx: 9%; DT40 TDP1 no CPT: -11%; KB-V1 cytotox: inactive; KB-3-1 tox: inactive; TDP1 cell CPT: -2%

How did COc1ccc2[nH]c3c(c2c1)CCN1C(=O)N([C@@H](C)C(=O)NC2CCCC2)C(=O)[C@]31C do in these assays?
HT1080-NT tox: 7%; HT1080 IDH1KD tx: 10%; DT40 TDP1 no CPT: inconclusive; KB-V1 cytotox: inactive; KB-3-1 tox: inactive; TDP1 cell CPT: 12µM*

How did CC(=O)N[C@@H](Cc1ccc(O)cc1)CN1C(N)=NC[C@@H]1CC(C)C do in these assays?
HT1080-NT tox: 13%; HT1080 IDH1KD tx: 7%; DT40 TDP1 no CPT: -4%; KB-V1 cytotox: inactive; KB-3-1 tox: inactive; TDP1 cell CPT: -22%

How did N#C/C(=C/c1ccc(N2CCOCC2)o1)c1ccc(Br)cc1 do in these assays?
HT1080-NT tox: inconclusive; HT1080 IDH1KD tx: inconclusive; DT40 TDP1 no CPT: 15µM*; KB-V1 cytotox: 18µM*; KB-3-1 tox: inconclusive; TDP1 cell CPT: 9.2µM*

What do the screens show for `Cc1ccc(NC(=O)CCCN2C(=O)COc3ccc(C)cc32)c(C)c1`?
DT40 TDP1 no CPT: 12µM*; TDP1 cell CPT: inconclusive

How did COc1ccc(C(=O)NC2CCCc3c2cnn3-c2ccc(C)c(C)c2)c(OC)c1OC (stereo not drawn) do in these assays?
HT1080-NT tox: -10%; HT1080 IDH1KD tx: -11%; DT40 TDP1 no CPT: inconclusive; KB-V1 cytotox: inactive; KB-3-1 tox: inactive; TDP1 cell CPT: inconclusive

What do the screens show for `Cc1cc(=O)n2nc(N(C)CC(=O)NCc3ccc(Cl)cc3)sc2n1`?
DT40 TDP1 no CPT: -5%; KB-V1 cytotox: inactive; KB-3-1 tox: inactive; TDP1 cell CPT: inconclusive

How did CCOCCCNC(=O)C(c1ccccc1)N(Cc1ccc2c(c1)OCO2)C(=O)c1ccc(NC(C)=O)cc1 (stereo not drawn) do in these assays?
DT40 TDP1 no CPT: -25%; KB-V1 cytotox: inconclusive; KB-3-1 tox: inactive; TDP1 cell CPT: inconclusive

Results for CCOC(=O)c1cnn(-c2cccc(Cl)c2)c1C1CCN(C(=O)OC(C)(C)C)CC1 ?
DT40 TDP1 no CPT: inconclusive; KB-V1 cytotox: inconclusive; KB-3-1 tox: inconclusive; TDP1 cell CPT: 23µM*

Results for CC(C)(C)c1ccc(C(=O)C[n+]2cccc(Br)c2)cc1 ?
DT40 TDP1 no CPT: inconclusive; KB-V1 cytotox: inactive; KB-3-1 tox: inactive; TDP1 cell CPT: inconclusive
